# Sampled rows, rich in hits. Any-hit rate of the full collection: about 4.3%.
# PfHsp40 yeast = restores yeast growth despite PfHsp40 toxicity; 0.68% of 340,000 active; growth rescue, % at 12.5 µM; S. cerevisiae expressing PfHsp40, growth rescue, ATP luminescence; in the data active = growth rescue above about 28%, passing the limit was not always enough; inconclusive = no clear call, values can overlap the other calls;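 also: yeast W303a lacking pdr1 and pdr3 grown in galactose medium; growth measured after three days at 30 °C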
# BoNT F protease = BoNT F light chain protease inhibition; Multiplex microsphere protease cleavage assay, flow cytometry; inhibition, % at 10 µM; 0.22% of 360,000 active; in the data active = inhibition above about 35%, passing the limit was not always enough; inconclusive = no clear call, values can overlap the other calls
# Anthrax LF prot = blocks Bacillus anthracis lethal factor protease; inhibition, % at 10 µM; 0.12% of 360,000 active; multiplex microsphere protease cleavage assay, LF; P15917
# MazEF act = activators of E. coli MazEF toxin-antitoxin RNase; P0AE70; FAM/BHQ RNA-DNA oligo cleavage fluorescence, 5 h; activation, % at 20 µM; 0.32% of 350,000 active; AID 504720; in the data active = activation above about 50%
# BoNT A protease = blocks Botulinum neurotoxin A light chain protease; multiplex microsphere protease substrate cleavage, flow cytometry; inhibition, % at 10 µM; 0.17% of 360,000 active; AID 588499
# Bead autofluor = compound fluorescence in toxin protease inhibitor counterscreen. compound autofluorescence counterscreen, microsphere flow cytometry; active compounds read high. fluorescence intensity (no concentration beside the values). 3.1% of 360,000 active. AID 624483; in the data active = fluorescence intensity above about 16000; inconclusive = no clear call, values can overlap the other calls
# Hits are given with their value; 0 = inactive; ? = inconclusive; - = not tested or not shown; + = active, no number. Rule as the data show it, unless noted: active = inhibition above about 30%; inconclusive = no clear call, values can overlap the other calls; inactive = below that.
SMILES,PfHsp40 yeast,BoNT F protease,Anthrax LF prot,MazEF act,BoNT A protease,Bead autofluor
CN(C1CCCCC1)C(CNS(=O)(=O)c1ccc(Cl)cc1)c1ccccc1 (stereo not drawn),0,0,0,0,0,0
Cc1cccc(C)c1NC(=O)CN(C)S(=O)(=O)c1ccc(-c2ccc(=O)[nH]n2)s1,0,0,0,0,0,0
CSc1ccccc1NC(=O)CSc1nncs1,0,0,0,0,0,0
C=CCSc1nnc(-c2cccc3ccccc23)o1,0,0,0,0,0,0
Cc1ccc2c(c1)[C@H]1[C@H](CO2)[C@H](c2ccccc2)[C@]2(C)C(=O)N(Cc3ccc(F)cc3)CC(=O)N12,0,0,0,309.8,0,0
CCCC(=O)Nc1ccc(Sc2ccc([N+](=O)[O-])cc2)cc1,0,0,0,0,0,0
Cc1nnc(SCC(=O)NC2CCCCCC2)n1C,0,0,0,0,0,0
CCOCCc1nnc(NC(=O)CCc2ccccc2)s1,0,0,0,0,0,0
CCCNS(=O)(=O)c1ccc(OCC(=O)NCCC2=CCCCC2)cc1,0,0,0,0,0,25068
CCCn1c(SCC(=O)N2CCN(C(=O)c3ccco3)CC2)nc2ccccc2c1=O,74,0,0,0,0,0
Cc1[nH]c(=O)c(C#N)c2c1COC(C)(C)C2,0,0,0,0,0,0
CC(OC(=O)c1ccc2ncsc2c1)C(=O)NC1CCCCC1C (stereo not drawn),0,0,0,0,0,0
COc1cccc(NC(=O)Cc2nnc(SCC(=O)NC(C)c3ccccc3)n2C)c1 (stereo not drawn),0,0,0,0,?,21780
COc1ccc(-c2c(C)c3ccc(O)cc3oc2=O)cc1OC,0,0,0,0,0,0
CCCCCCCCN1[C@@H](CC(=O)OCC)c2ccc(C(F)(F)F)cc2S1(=O)=O,38,0,0,0,0,0
O=C(O)C1CCCN1S(=O)(=O)c1ccc2[nH]c(=O)c(=O)[nH]c2c1 (stereo not drawn),0,0,0,0,0,25018
N#CCOC(=O)/C=C/c1ccc2c(c1)OCO2,0,0,0,0,0,0
COc1ccc(C(=O)Nn2cc3c(c2-c2ccccc2)c(=O)n(C)c(=O)n3C)cc1,0,0,0,0,0,20615
CCc1nc2ccc(C(=O)O)cc2nc1CC,0,0,0,0,0,0
CCN(CC)C(=O)C1CCCN(Cc2ccc(F)c(F)c2)C1 (stereo not drawn),0,0,0,0,0,0
COc1ccc(-n2nc(C(=O)NCC(=O)N3CC(C)CC(C)C3)c3ccccc3c2=O)cc1OC (stereo not drawn),0,0,0,0,0,0
CCOC(=O)CSC1=NC(=O)/C(=C\c2ccc(Cl)cc2)S1,40.1,0,0,0,0,0
Cc1ccc(S(=O)(=O)NCCC(=O)Nc2ncccc2O)cc1C,0,0,0,0,0,0
O=C(Nc1nc2ccccc2s1)c1cccc(S(=O)(=O)N2CCc3ccccc32)c1,0,0,0,0,0,0
COc1ccc(C(C(=O)NC(C)(C)C)N(C(=O)CCC(=O)Nc2ccccn2)C2CCCCC2)cc1 (stereo not drawn),0,0,0,0,0,0
SMILES,PfHsp40 yeast,BoNT F protease,Anthrax LF prot,MazEF act,BoNT A protease,Bead autofluor
O=C(CCC1CC(=O)Nc2ccccc21)NCc1ccc(F)cc1 (stereo not drawn),0,0,0,0,0,18975
CNc1ccc(Br)cc(C(=O)/C=C/c2cccc(OC)c2)c1=O,0,0,0,0,0,17911
C(#Cc1ccc(C#CCN2CCOCC2)cc1)CN1CCOCC1,0,0,0,0,0,17459
Cc1ccc(-n2c(Cc3cccn3C)nnc2SCC(=O)NCc2ccc3c(c2)OCO3)cc1,0,0,0,0,0,21493
Cc1nn(-c2ccccc2)c(Cl)c1C(=O)OCC(=O)NCCc1ccc(S(N)(=O)=O)cc1,-,0,0,0,0,?
Cc1ccc(NC(=O)c2cccc(S(=O)(=O)N3CCCC3)c2)nc1,0,0,0,0,0,0
CCCCCCCCNC(=O)CCNC(=O)c1ccc(C(C)(C)C)cc1,47,0,0,0,0,16679
CC(=O)c1cccc(NC(=O)c2ccoc2C)c1,0,0,0,0,0,0
O=C(CN1CCC(NC(=O)c2ccccc2)CC1)NCc1ccccc1F,0,0,0,0,0,0
COCCNC(=O)Cn1cc(/C=C2\C(=O)NC(=O)N(c3ccccc3F)C2=O)c2ccccc21,0,0,0,+,0,0
O=C(Nc1ccc2c(c1)OCO2)C1CCCN(c2nc3ccccc3s2)C1 (stereo not drawn),0,0,0,0,0,18282
OC(Cn1c2ccccc2c2ccccc21)C[n+]1cccc2ccccc21 (stereo not drawn),0,0,0,51,?,20032
O=c1sc(Nc2ccccc2)nc2ccsc12,0,0,0,0,?,19370
CC1(C)Cc2ccccc2-c2nnc(-c3ccccc3)n21,0,0,0,0,0,22143
CS(=O)(=O)N1CCN(C(=O)c2ccncc2)CC1,0,0,0,0,0,0
Cc1cc(NC(=O)CSc2nc3sc4c(c3c(=O)n2C)CCCC4)no1,0,0,0,0,0,17695
CC(C)(C)CC(C)(C)NC(=S)Nc1ccc2nc(-c3ccccn3)c(-c3ccccn3)nc2c1,0,0,0,0,42,0
COc1cc(NS(=O)(=O)c2cn(C)cn2)cc(OC)c1,0,0,0,0,0,0
Cc1ccc(S(=O)(=O)NNC(=O)c2ccccc2O)cc1,0,39,0,0,0,0
COc1cc2c(C(=O)N3CCN(C)CC3)c(C)n(-c3ccccc3)c2cc1Br,0,0,0,0,0,25113
Cc1cccc(NC(=O)CC2Nc3cccc4cccc(c34)NC2=O)c1 (stereo not drawn),0,0,0,0,?,17191
CC(C)(C)C(=O)N1CCC(O)(CS(=O)(=O)c2ccc(Cl)c(Cl)c2)CC1,0,0,0,0,0,0
CCCCn1c(Nc2ccccc2)nc2ccccc21,0,0,0,0,0,16689
O=C(OCCN1C(=O)c2ccccc2C1=O)C1CCN(S(=O)(=O)c2cccs2)CC1,0,0,0,0,?,22995
COc1ccc(CCN2CC(C(=O)NCc3cn(C)nc3C)CCC2=O)cc1 (stereo not drawn),-,0,0,0,0,0
N#Cc1ccc(C2=NC(C(F)(F)F)(C(F)(F)F)c3c(n(Cc4ccco4)c(=O)[nH]c3=O)N2)cc1,0,0,0,0,0,23851
CCc1nc2cc(NC(=O)C3(C)CCCN(C(C)C)C3)ccc2o1 (stereo not drawn),-,0,0,-,0,0
CCOCCNC(=O)c1ccccc1C(=O)NCCOCC,0,0,0,0,0,17947
O=C(CCN1CCOCC1)c1ccccc1,0,0,0,0,0,0
CNc1nc(NCc2ccccc2)c2ccccc2n1,0,0,0,0,0,0

# High-throughput results (PubChem)
